{
  "source": "paper PMC12136788",
  "binders": {"B1": {"name": "chr7:40134317:40134318:+_ENSG00000065883_ENST00000340829|hu_mus|FALSE|FALSE (ssRNA)", "RNA": "GGGAGUUCUACAGUCCGACGAUCGGAAGGGUCAUUGCUGUUUGUGAGGACUGUGAUAGGACCAUGGCUAUAUUCAAAUCUAUGGUCCUUGUCUCCACUAAACAACAUGGGACCAGCAUUGAGGUAAAUGUCUCCAUAUCCAGCCAACAGAGGAUUGAGCAUCA"}, "B2": {"name": "chr11:61557309:61557310:-_ENSG00000134825_ENST00000537328|hu_mus|FALSE|FALSE (ssRNA)", "RNA": "GGGAGUUCUACAGUCCGACGAUCGAUGCCAACCCAGAGCAGGAGGAAGAGGACUCCAAAGCCCAUGAAGAGUGAGGCCACCAAGGAGAUGAGGAGCUCUUUGUAAAUAUCGCGUGUGUACUUGGUAGAGGUGACCUCGUAAACCAACAGAGGAUUGAGCAUCA"}, "B3": {"name": "chr17:60744165:60744166:+_ENSG00000011028_ENST00000303375|hu_mus|FALSE|FALSE (ssRNA)", "RNA": "GGGAGUUCUACAGUCCGACGAUCGUUGAGGUACUUGAGGGGUGAGUUGUCUGACCACUGCCAGCCUCCACUGGUAUCCAGGUCAUUAAGGCCAAUCCAUAGCGUGGAGCUGUAGCCCGUGAGGAGCCCGUUGAUGUAGGUCUGCAACAGAGGAUUGAGCAUCA"}, "B4": {"name": "chr4:25749455:25749456:-_ENSG00000091490_ENST00000264868|hu_hu|hu_hu_hu_mus_False|48_68 (ssRNA)", "RNA": "GGGAGUUCUACAGUCCGACGAUCGCACUAUGACCUCUAGAAAAAUCCACAGGGGGAAAAAAUGUAAACCAAUUUACAAUGUUAUCGCCCUCCCUGCGUGUGGAGUGUUUGUCUCAAGGCUCCUUCUAGCUGCUGGAUUUGGGACAACAGAGGAUUGAGCAUCA"}, "B5": {"name": "chr17:25064881:25064882:-_ENSMUSG00000024163_ENSMUST00000117509|mus_mus|FALSE|FALSE (ssRNA)", "RNA": "GGGAGUUCUACAGUCCGACGAUCAUAAUGUUCUACCUGGAUCUGGAGUUCUUUCUUCUCUUGUUCCAAGGCAUCUUCAAAUUCGAUGAAUUUCUCCUCGGCCUGUUUGCGCAGCGCCUUCUCGCGCUCGUAUUGCGUGAGCAGCAACAGAGGAUUGAGCAUCA"}, "B6": {"name": "chr3:51263940:51263941:+_ENSMUSG00000063273_ENSMUST00000029303|mus_hu|FALSE|FALSE (ssRNA)", "RNA": "GGGAGUUCUACAGUCCGACGAUCGUAAAAUGGAUGCUGUCGAAGUACAUCUUCUAGUUUUAAUAAGUCCACAUAUGAUCUAAGGGUAAUCUUCCUCAUACAGUAUGUAUGAAAGUCAAACUGGUCAUCAGUGAUUUCUAUAAACAACAGAGGAUUGAGCAUCA"}, "B7": {"name": "136207635_136207755_6660_3pUTR_ENSMUSG00000028664_ENSMUST00000105845|mouse|control|control (ssRNA)", "RNA": "GGGAGUUCUACAGUCCGACGAUCGUAUAAGUGUUCUCUGCUACUCUUGUGUCUGCUCAGAAGCAGUGGGUCUAGCACUAAGGAUGUCACUAUUGACCAUAACUUCUUUCCUAGAGAUAAGGUCUUAUGUGGCCCAGGCUGGCUCAACAGAGGAUUGAGCAUCA"}, "B8": {"name": "chr6:114281168:114281169:-_ENSG00000196591_ENST00000368632|hu_hu|hu_hu_hu_mus_True|8_108 (ssRNA)", "RNA": "GGGAGUUCUACAGUCCGACGAUCUUCCAUUUUUCUGUAUAAACCAUAAUUUAGCAGCAAGUUAUGAGUCAUCCGGAUUCUAUGAGGCUUCAUGGGAUGACCCUGGCCAUAAUAAUAAUUGCCAAUAUCACAGAUUCAGUAGUACAACAGAGGAUUGAGCAUCA"}, "B9": {"name": "chr6:38652254:38652255:-_ENSG00000124767_ENST00000373365|hu_hu|hu_hu_hu_mus_False|1_78 (ssRNA)", "RNA": "GGGAGUUCUACAGUCCGACGAUCCGAGAACUUCAUAGCAGGGAAGUCAAGCUUCUGGAUUAGCGUCAGUCCAAGAACCCUCGUAUAAAAAUCCAGGGACUUCUUAGGAUCCUUAAUUCUUAGCAUCGUUUGCUGCAAUAGAAACAACAGAGGAUUGAGCAUCA"}, "B10": {"name": "chr11:60965389:60965390:-_ENSMUSG00000042506_ENSMUST00000041683|mus_hu|FALSE|FALSE (ssRNA)", "RNA": "GGGAGUUCUACAGUCCGACGAUCCAGCUCCUCAAAAUGGAAGGGGAAAGGAAGAGUAAACAUCUUGGUAAAUAAAGUCUCCAACCACAGCACAGUCAUUGGAAUUUUUUUCUUCAUUUUUAUUUUCAAACUUACAGUAAACAACAACAGAGGAUUGAGCAUCA"}, "B11": {"name": "chr2:55200753:55200754:-_ENSG00000115310_ENST00000317610|hu_hu|motif|central (ssRNA)", "RNA": "GGGAGUUCUACAGUCCGACGAUCUUGGAUUUUAGCCAUAGCAUCUUUAACAUUCUUAUUUGCAAGUCCUAGAUAAUGAUCGGUCUGUGCCUGAUGCCGUUCAUAAAUAACAGGAACACUGAAGAGUGAAAUGAGAGCCAAAAUCAACAGAGGAUUGAGCAUCA"}, "B12": {"name": "chr20:33097842:33097843:+_ENSG00000078747_ENST00000374864|hu_hu|motif|central (ssRNA)", "RNA": "GGGAGUUCUACAGUCCGACGAUCAAAAAUAUUAAAUAGCCAAGCCCUAUAGAACUAGGGCCAGGGCUACUUCAAAUAUAACGGUUCUGUAUUUUAAAAAUAUAGGGCAGAAAGCCUUUUGGGUGAUAUUUAUAUAUUUUCACACAACAGAGGAUUGAGCAUCA"}, "B13": {"name": "chr10:114190419:114190420:-_ENSG00000023041_ENST00000369405|hu_hu|FALSE|FALSE (ssRNA)", "RNA": "GGGAGUUCUACAGUCCGACGAUCGGGCAGGAAUUCAAAGGCAUAUGCAGAAUGGCUUCUCCAUUUCAAAAUGGUAAUAAAAAUAUUUAAAUCAUGGCACUAGGGCACCUUUGAGGAAAAGAACAUCUUAACCAGAGUAGGCUCCAACAGAGGAUUGAGCAUCA"}, "B14": {"name": "chr5:180275300:180275301:-_ENSG00000196670_ENST00000512132|hu_mus|motif|central (ssRNA)", "RNA": "GGGAGUUCUACAGUCCGACGAUCAGUUGUGAUCUUCCUACCACAAACCAUUACUGUUAAGUCUAUAAUUCAUGACCCACGGAUAAACUGAUAUUCCCUGAAACCAUCCUCUCCCUGAAUUUGCCUGUUGGAGGCCCUUCUUGGCAACAGAGGAUUGAGCAUCA"}, "B15": {"name": "61064472_61067304_1030_3pUTR_ENSG00000119541_ENST00000238497|human|control|control (ssRNA)", "RNA": "GGGAGUUCUACAGUCCGACGAUCUUCGUUUCUCAAAUCUUCGCCUAAUGGCAGAAUCCAGAACCCAGGGUAUAUUUGUAGCUCCCAGAACCAAAAUUCCAUCAUUGUCUACACCAACCCCUUGCAUUUGCACUAGGAACUCCGCAACAGAGGAUUGAGCAUCA"}, "B16": {"name": "chr17:73267850:73267851:+_ENSMUSG00000024063_ENSMUST00000024857|mus_mus|FALSE|FALSE (ssRNA)", "RNA": "GGGAGUUCUACAGUCCGACGAUCGAAAUAUACAGACAUGAAGUCCUAGGGGAGGCUGACCCACGCCCUUGUGAUUAAGAAAAACAAAACAAAACAAAACAAACAAACAAACAAAAAAAAACCAGUCACUGAGUCCUGAAUGAGCAACAGAGGAUUGAGCAUCA"}, "B17": {"name": "chr1:135034296:135034297:+_ENSMUSG00000046062_ENSMUST00000052529|mus_hu|FALSE|FALSE (ssRNA)", "RNA": "GGGAGUUCUACAGUCCGACGAUCUAGCCUAACAUAGACAGGCCAAAUCAUUGAAAUAAAAAAAAUAUAGAAAAACAUAAAAGCCCAUUAACUUCUGAAUUUUGGGAAAGAAACAAGAAAGAGCCCAAAGUUUUCAGAUAGGCACAACAGAGGAUUGAGCAUCA"}, "B18": {"name": "chr1:53517203:53517204:+_ENSG00000116171_ENST00000408941|hu_mus|FALSE|FALSE (ssRNA)", "RNA": "GGGAGUUCUACAGUCCGACGAUCUCAGGAAGAGCUGUUUUAAUUUUCUUUUUAAAUCUUCCAAAAGCAUAUUUUUAUCCCAAACCUAAAUUAUAACAAAUAGCAUUAGAAUUAGAAAAACUUGGAAGAAAGAUAAAUGCAGACCAACAGAGGAUUGAGCAUCA"}, "B19": {"name": "chr15:81824118:81824119:-_ENSMUSG00000022472_ENSMUST00000152227|mus_mus|motif|central (ssRNA)", "RNA": "GGGAGUUCUACAGUCCGACGAUCGAAGGGAACCUUAAGGUCCCUCUGGAAUCUGGAGUCUAGAUCAUAGACUUCGGGGCGGUUGCUGCCCAUGAAAUCCUAGCAGCAUAUCAUUAAGAAAACGCCCACUCACACCCCAACCACCAACAGAGGAUUGAGCAUCA"}, "B20": {"name": "14087313_14087433_2671_3pUTR_ENSG00000147862_ENST00000380959|human|control|control (ssRNA)", "RNA": "GGGAGUUCUACAGUCCGACGAUCGGGAAAAUAAAUUCGUUCAAAAUUAUUUUAAAUUCUUUUUAAUCCCCUCAAUUUAGAGUCCAAGGGCUGAAGGACUUAUAAUCAUGAUUCCCCUUUAGAUAUAAAUUUAUAAAUUGCACUCAACAGAGGAUUGAGCAUCA"}},
  "note": "Whole data set: some 24,000 sequences, median “enrichment r” near 0.99, cut for the highest 2% near 3.7. Only a selection was taken, and the highest values are over-represented in it overall.",
  "data": [
    {"target": "T1, UNK ZnF1-3 (human, UniProt Q9C0B0 31-174)", "T1 sequence": "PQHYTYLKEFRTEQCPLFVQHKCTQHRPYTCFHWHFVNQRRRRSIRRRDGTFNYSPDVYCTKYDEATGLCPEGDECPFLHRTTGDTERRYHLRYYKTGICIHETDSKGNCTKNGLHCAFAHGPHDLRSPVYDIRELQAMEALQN", "assay": "nsRBNS (natural sequence RNA bind-n-seq); RBNS binding buffer (assumed for nsRBNS): 25 mM Tris pH 7.5, 150 mM KCl, 3 mM MgCl2, 0.01% Triton X-100, 500 ug/ml BSA, 20 U/ml SUPERase-In, 4 C; UNK is unkempt and MSI1 is Musashi-1; names of the RNAs are library labels; protein concentration not given here; high values mean tight binding", "units": {"binding signal": "enrichment R"}, "values": [
      {"binder": "B1", "binding signal": 0.887},
      {"binder": "B2", "binding signal": 2.5},
      {"binder": "B3", "binding signal": 1.03},
      {"binder": "B4", "binding signal": 1.03},
      {"binder": "B5", "binding signal": 0.355},
      {"binder": "B6", "binding signal": 0.873},
      {"binder": "B7", "binding signal": 0.733},
      {"binder": "B8", "binding signal": 1.03},
      {"binder": "B9", "binding signal": 1.08},
      {"binder": "B10", "binding signal": 2},
      {"binder": "B11", "binding signal": 1.53},
      {"binder": "B12", "binding signal": 0.982},
      {"binder": "B13", "binding signal": 4.18},
      {"binder": "B14", "binding signal": 0.806},
      {"binder": "B15", "binding signal": 1.29},
      {"binder": "B16", "binding signal": 4.8},
      {"binder": "B17", "binding signal": 11.8},
      {"binder": "B18", "binding signal": 1.47},
      {"binder": "B19", "binding signal": 1.07},
      {"binder": "B20", "binding signal": 4.87}
    ]}
  ]
}
